# Screens: PubChem BioAssay, National Center for Advancing Translational Sciences (NCATS)
# The list is not random: actives were taken first. Their share in the collection is about 12%.
# Sfp inh – inhibitors of Bacillus subtilis Sfp phosphopantetheinyl transferase | Q9F4F7 | Biochemical Sfp PPTase activity, qHTS | Potency, µM, for inactives: largest response in the series, negative = inhibition, most hits filed as inhibitors | 3.5% of 310,000 active | AID 1490;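 further: the enzyme is Sfp with the accession as filed and its product quenches rhodamine fluorescence; 0% = enzyme reaction without inhibitor and -100% = no enzyme wells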
#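 With Hepes-Na pH 7.6 buffer containing 10 mM MgCl2, Sfp (15 nM) modified BHQ-2-YbbR (12.5 uM) using rhodamine-CoA (5 uM). Two reads 30 minutes apart at 525/598 nm yielded each well's rate.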
# JMJD2A Tudor – JMJD2A Tudor domain (human) inhibition. AlphaScreen JMJD2A-Tudor / H3K4me3 peptide binding. Potency, µM (series often up to 114 µM), inactives show top-dose activity change, negative = inhibition, usual class: inhibitors. 4.4% of 390,000 active. AID 504339; further: on the % scale 0 is the no-effect control and ±100 the full control effect; nearly all actives have a fitted effect of over 50% in size
# G9a inh – inhibitors of human histone lysine methyltransferase G9a; Q96KQ7; G9a H3K9 monomethylation, AlphaScreen, 2 h; Potency, µM (titrated, usually from 102 µM), inactives show top-dose activity, negative = inhibition, most hits filed as inhibitors; 8.8% of 350,000 active; AID 504332; further: on the % scale 0 is the no-effect control and ±100 the full control effect; nearly all actives have a fitted effect of over 75% in size
# Target sequence (Q96KQ7 913-1193 limits assumed): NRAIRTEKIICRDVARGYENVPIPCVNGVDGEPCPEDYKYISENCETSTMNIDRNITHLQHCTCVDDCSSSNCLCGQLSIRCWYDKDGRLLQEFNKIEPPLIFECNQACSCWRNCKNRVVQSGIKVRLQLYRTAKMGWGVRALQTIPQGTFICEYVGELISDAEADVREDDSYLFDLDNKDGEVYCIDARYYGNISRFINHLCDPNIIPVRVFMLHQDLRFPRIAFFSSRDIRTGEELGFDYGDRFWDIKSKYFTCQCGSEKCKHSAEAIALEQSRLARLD
#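 Methyltransferase reactions run at room temperature for 2 h (20 nM enzyme, 500 nM biotin-H3K9 peptide, 20 uM SAM) after a 15 min compound preincubation; product detected by AlphaScreen beads and anti-H3K9me1 antibody.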
# BAZ2B inh – BAZ2B (human) inhibition; Q9UIF8; AlphaScreen BAZ2B-H3K14Ac peptide displacement; Potency, µM (titrated, usually from 114 µM), for the others: at the highest dose activity change, negative = inhibition, hits mostly inhibitors; 4.4% of 360,000 active; AID 504333; further: on the % scale 0 is the no-effect control and ±100 the full control effect; nearly all actives have a fitted effect of over 60% in size
#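 Protein-peptide AlphaScreen: BAZ2B 50 nM, b-H3K14Ac 50 nM, 1x PBS pH 7.4 + 0.01% Tween-20. Preincubation 30 min RT; cpd 30 min RT (top 110 uM); beads 20 min RT, light-protected.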
# HP1b binding inh – inhibitors of HP1-beta chromodomain binding to methylated histone tails. AID 540317. P83916. AlphaScreen HP1-beta / biotin-H3K9me3 peptide binding. Potency, µM (series often up to 114 µM), inactives show top-dose activity change, negative = inhibition, usual class: inhibitors. 0.56% of 390,000 active; further: nearly all actives have a fitted effect of over 70% in size
# Target sequence (P83916 whole entry, looked up): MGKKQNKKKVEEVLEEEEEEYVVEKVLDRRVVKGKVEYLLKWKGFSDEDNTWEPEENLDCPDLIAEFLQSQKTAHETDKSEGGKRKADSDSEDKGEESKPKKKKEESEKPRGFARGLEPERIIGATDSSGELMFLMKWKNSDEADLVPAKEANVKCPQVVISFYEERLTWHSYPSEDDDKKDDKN
#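 HP1-beta protein (50 nM final) preincubated 30 min at room temperature with biotinylated H3(1-18)K9me3 peptide (50 nM) in PBS pH 7.4, 0.01% Tween-20, then compound added for 30 min. AlphaScreen streptavidin donor/nickel chelate acceptor beads (10 ug/mL final), 30 min dark, luminescence read.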
# Starred values were filed as active, the others as inactive; ? = inconclusive; . = not tested or not shown; [ ] = dose if it differs, or a comment. The call rests on the fitted dose curve; in most records, active means well fitted curve in the direction sought with a large enough effect; inconclusive means small, poorly fitted or top-dose-only effect, or another doubt; inactive means no such curve, though single readings can be large; an effect the other way counts as inactive or inconclusive. Potency means the concentration at half of the fitted maximal effect.
SMILES,Sfp inh,JMJD2A Tudor,G9a inh,BAZ2B inh,HP1b binding inh
CCn1c(-c2cc3c(C(F)(F)F)nn(C)c3s2)n[nH]c1=S,70.8µM*,8.91µM*,5.62µM*,-3.9%,-16.8%
CC1=NN(c2ccc(C)cc2C)C(=O)C1C(c1ccccc1)C1C(=O)N(c2ccc(C)cc2C)N=C1C (configuration not stated),-8.9%,?,?,56.2µM*,-0.9%
COc1cc(C2C(C(=O)c3ccc(C)o3)=C(O)C(=O)N2CCCn2ccnc2)cc(OC)c1OC (configuration not stated),-2.3%,-2.7%,.,?,4.3%
Cc1ccc(S(=O)(=O)Cn2nnnc2C(C(C)C)N2CCN(Cc3ccco3)CC2)cc1 (configuration not stated),11.2%,-8.8%,6.7%,-5.9%,24.3%
O=C(N/N=C/c1ccc([N+](=O)[O-])o1)C1CC1,10.2%,?,?,50.1µM*,23.6%
COC(=O)c1cccc(CN2C(=O)SC(Nc3ccc(Br)cc3)C2=O)c1 (configuration not stated),.,-13.7%,-5.7%[59 µM],?,29.9%
CCOC(=O)c1sc2nccc(N(C)C)c2c1N=CNOC,2.5%,25.1µM*,3.7%,22.4%,37.1%
CCCNc1c(NC(=O)COc2ccc(Cl)cc2)c(=O)oc2ccccc12,8.9%,-12.5%,-2.8%,-15.9%,31.7%
C=CCn1c(-c2csc(-c3ccc(Cl)cc3)n2)n[nH]c1=S,0.5%,-9.4%,?,13.7%,36.8%
COc1cc(OC)c(C(=O)CCC(=O)O)cc1OC,0.2%,-2.1%,10.6%[59 µM],10.3%,30.3%
C=C(CN(C)C)C(=O)c1cc(OC)c(OC)cc1OC,.,79.4µM*,.,.,?
Cc1c(CCCN)c2ccccc2n1Cc1ccccc1,-8.8%,-27.9%[11.4 µM],-50.7%,?,?
CNC(=O)/C=C1\NC(C)(C)Cc2ccccc21,50.1µM*,-4.8%,-19.5%[12.7 µM],-30.5%,26.6%
COc1ccc(NC(=S)Nc2ccccc2)c(OC)c1,-18.1%,-14.4%,15.8µM*,-30.6%,0.4%
Cc1cccc(NC(=O)c2ccc(C(=O)c3ccccc3)cc2)n1,.,0.0%,7.94µM*,2.0%,41.8%
O=[N+]([O-])c1cccc(-c2ccc(C(=S)N3CCN(c4ccc(F)cc4)CC3)o2)c1,-4.3%,?,?,35.5µM*,?
Cc1cc(C)c2sc(N(CCCN(C)C)C(=O)COc3ccc(Cl)cc3)nc2c1,-37.6%,-31.7%,-46.4%,?,2.7%
CCOc1ccccc1CNC(=O)C1CCN(C(=O)N2CCOc3ccc(Cl)cc32)CC1,.,?,?,?,3.4%
CCCOc1ccc(/C=C/C(=O)NC2CCCCC2)cc1OC,17.6%,-10.9%,54.1%,5.3%,40.8%
O=C(Nc1ccc2c(c1)ncn2-c1ccccc1)c1ccco1,31.6µM*,-21.8%,11.2µM*,2.5%,7.7%
CC(C)N1CCc2c(sc(NC(=O)c3ccc(S(=O)(=O)N(C)C4CCCCC4)cc3)c2C(N)=O)C1,.,?,-22.7%[59 µM],3.1%,34.5%
NC(=S)n1[nH]c(-c2ccc([N+](=O)[O-])cc2)c(N=Nc2cccc([N+](=O)[O-])c2)c1=O,-41.4%,44.7µM*,11.2µM*,39.8µM*,?
Cc1ccc(S(=O)(=O)c2nc(-c3ccccc3F)oc2NCc2ccccc2)cc1,.,-17.0%,?,?,5.1%
COc1ccc2c(c1)C(=O)/C(=C/C=C/c1ccccc1)CC2,-13.3%,-28.2%[57.1 µM],31.6µM*,6.8%,28.6%
CCCCN(Cc1cccs1)S(=O)(=O)c1ccc(-c2ccc(=O)[nH]n2)s1,4.7%,-19.5%,-0.4%,-16.1%[57.1 µM],21.0%
SMILES,Sfp inh,JMJD2A Tudor,G9a inh,BAZ2B inh,HP1b binding inh
CCOC(=O)c1[nH]c(C)c(C(=O)N2CCN(c3ccc(OC)cc3)CC2)c1C,0.0%,-32.6%,?,.,26.8%
CCC1CCCCN1C(=O)CCCOc1ccccc1 (configuration not stated),3.8%,14.1µM*,11.2%,0.4%,7.4%
Cc1ccc(Sc2ccc(/C=C3/C(=O)NN(c4ccccc4)C3=O)o2)cc1,-4.6%,?,-24.1%[59 µM],?,6.3%
CCN1C(=O)/C(=C/c2ccc(C)s2)NC1=S,7.2%,-25.5%,12.6µM*,-34.3%,26.2%
CCOC(=O)c1cccc(OCC(O)CNCCOc2ccccc2F)c1 (configuration not stated),-21.7%,17.8µM*,50.1µM*,?,70.8µM*
O=C(CSc1nnnn1-c1cccc2c1CCCC2)NC1CCCC1,6.4%,14.7%,6.8%[12.7 µM],-7.7%,27.7%
CCOc1ccc(/C=C2/SC(=S)N(n3c(C)ccc3C)C2=O)cc1,0.5%,22.4µM*,10µM*,11.2µM*,14.1µM*
Cc1cc([N+](=O)[O-])ccc1NC(=S)NC(=O)C(c1ccccc1)c1ccccc1,30.6%,?,?,?,-20.3%
CN(CCO)c1cc(Sc2nc3ccccc3s2)c2nonc2c1[N+](=O)[O-],25.1µM*,22.4µM*,?,-29.9%[57.1 µM],?
CC(NC(=O)CCC(=O)Nc1ccccc1O)c1ccccc1 (configuration not stated),.,9.3%,.,.,36.3%
Cc1ccc(S(=O)(=O)CC#CCOC(=O)c2ccc([N+](=O)[O-])cc2)cc1,50.1µM*,.,?,?,.
Cc1ccc(CN2CCN(Cc3cccn3-c3nccs3)CC2CCO)cc1 (configuration not stated),-2.9%,-21.8%,.,11.6%,5.7%
COc1ccccc1NCCC(=O)OCC(=O)NC1CCCCC1,8.3%,-7.8%,3.55µM*,-29.4%,13.6%
NC(=O)NC(=O)COC(=O)CCCCCNS(=O)(=O)c1ccc2c(c1)OCCO2,12.5%,-19.4%,-4.6%,.,14.1%
Cc1ccc(-n2nc(C)c(C(=O)O)n2)c(C)c1,3.4%,-10.1%,79.4µM*,-4.3%,8.3%
COc1ccc(C2NC(=O)NC(C)=C2C(C)=O)cc1 (configuration not stated),-7.2%,-16.2%,12.6µM*,2.6%,18.3%
CCC1=NN2C(=N)/C(=C/c3ccc(OS(=O)(=O)c4ccc(C)cc4)c(OC)c3)C(=O)N=C2S1,-4.5%,-30.3%,-5.6%,-1.6%,-16.9%
O=C(C[n+]1ccccc1)Nc1ccccc1Br,5.0%,2.1%,0.316µM*,25.1µM*,62.5%
Cc1cccc(C)c1NC(=S)/N=C/N(C)C,-1.1%,14.1µM*,-12.4%[59 µM],-6.7%,-22.4%
Cc1nc2nc(-c3cccnc3)[nH]n2c(=O)c1Cc1ccccc1,13.2%,-7.4%,-42.6%[12.7 µM],-0.8%,26.3%
Nc1cccc2c1C(=O)c1ccc(Cl)cc1C2=O,.,14.1µM*,.,.,?
